Jurkat NFkB inh: inhibitors of induced NF-kB luciferase reporter, primary screen, TCR NF-kB activation inhibitor project, cell-based, luminescence, uHTS; AID 435003, 2010; 0.53% of 330,000 active; inhibition, % at 4 µM; Jurkat, PMA/ionomycin-induced NF-kB luciferase reporter; in the data active = inhibition above about 50%
697 NFkB inh: inhibitors of PMA/ionomycin-induced NF-kB reporter, 697 cells, primary screen, B-cell NF-kB inhibitor project, cell-based, luminescence, uHTS. inhibition, % at 4 µM. 0.33% of 330,000 active. AID 435022, 2010. 697 B-cell NF-kB luciferase reporter, 16 h; in the data active = inhibition above about 35%
Mdm2 MdmX PPI: inhibitors of human Mdm2-MdmX association, primary screen, cell-based, luminescence, split luciferase, SaOS-2, uHTS | SaOS-2 split-luciferase Mdm2/MdmX complementation | AID 485346, 2010 | 3% of 330,000 active | Protein Mdm4 (Homo sapiens) + E3 ubiquitin-protein ligase Mdm2 (Homo sapiens), … | inhibition, % at 8 µM;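 active = inhibition of at least 50% at 8 µM in the primary screen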
CSC inhib: cancer stem cell viability inhibitors, primary screen, luminescence; cancer stem cell-like cells viability; inhibition, % at 7.5 µM; AID 2717, 2010; 1.1% of 300,000 active; in the data active = inhibition above about 75%; tested in HMLE shEcad cells
Beta cell apopt: inhibitors of cytokine-induced beta cell apoptosis, primary screen, luminescence. INS-1E cytokine-induced death, ATP luminescence, 48 h; percent of positive-control rescue, neutral wells zero. protection from apoptosis, % (concentration not given with the values). 0.8% of 300,000 active. AID 435005, 2010;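 active = Every replicate reaches about 75%, or at least half do and their mean reaches it too, limit read from the data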;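 note: higher means more ATP so stronger rescue from cytokine killing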
Gli-Sufu antag: Gli-Sufu pathway antagonists, primary screen, luciferase luminescence, Sufu-KO-LIGHT cells, uHTS; Sufu-KO-LIGHT fibroblasts, Gli luciferase reporter luminescence; inhibition, % at 5 µM; 0.74% of 340,000 active; AID 588413, 2011;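 active = inhibition above about 55%, limit read from the data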
Mdm2 MdmX conf: Mdm2-MdmX complex disruptors, retested hits, confirmation, luminescence, single concentration | shares compounds with Mdm2 MdmX PPI | Mdm2-MdmX binding, luminescent assay | inhibition, % at 8 µM | 55% of 10,000 active | AID 489028, 2010; in the data active = inhibition above about 40%
Full FLuc ctr: full-length luciferase signal inhibition, confirmation, counter-screen for Mdm2/MdmX interaction inhibitor project, cell-based, single concentration, SaOS-2; inhibition, % at 8 µM; 77% of 6,200 active; shares compounds with Mdm2 MdmX PPI; SaOS-2 full-length luciferase counterscreen, luminescence;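 active = mean inhibition at 8 µM reaching about 37%, which flags the compound as non-specific, limit read from the data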;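 note: p53-null SaOS-2 cells with luciferase driven by a doxycycline-inducible promoter; compound on cells about two nights before reading with doxycycline added after day one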
Numbers stand for hits; n = inactive; u = inconclusive; x = no result shown. Compounds with a hit are over-represented: about 4.5% of the library has one in this group of screens.

SMILES	Jurkat NFkB inh	697 NFkB inh	Mdm2 MdmX PPI	CSC inhib	Beta cell apopt	Gli-Sufu antag	Mdm2 MdmX conf	Full FLuc ctr
Cc1c(C)c2ccc(OC(C)C(=O)NCCCN3CCOCC3)c(C)c2oc1=O (stereo not given)	n	n	n	n	n	n	x	x
O=C(Cn1nnc(-c2ccccc2NC(=O)c2ccco2)n1)Nc1ccccc1	n	n	76	x	n	n	41	64
O=C(N/N=C/c1ccc(O)cc1)c1ccc(COc2cc(Cl)ccc2Cl)o1	n	n	61	n	n	n	n	x
O=C(CN1C(=O)/C(=C/c2ccccc2)SC1=S)NNC(=O)c1ccccc1O	n	n	n	n	n	n	x	x
FC(F)(F)c1cnc(NNC(=S)Nc2ccc(Cl)cc2)c(Cl)c1	n	n	90	n	93	n	67	n
CCOc1ccc(CCNC(=O)COC(=O)c2c(C)nn(-c3ccccc3)c2C)cc1OCC	n	n	n	n	n	n	x	x
O=C1NC2(CCCCCC2)C(=O)N1Cc1ccccc1Cl	n	n	n	n	n	x	x	x
Cc1ccc(C(=O)N2CCCC2)cc1S(=O)(=O)N1CCCCC1	n	n	n	n	n	n	x	x
COc1cc(Br)cc(/C=C/c2ccc3cccc(O)c3n2)c1O	n	n	80.9	91.7	n	n	68.2	51.0
CC(=O)Nc1ccc(S(=O)(=O)N(C)CC(=O)N2CCN(C(=O)c3ccco3)CC2)cc1	n	n	n	n	n	n	x	x
CC(=O)Nc1ccc(NC(=O)C(C)OC(=O)c2ccccc2NS(=O)(=O)c2cccs2)cc1 (stereo not given)	n	n	n	n	n	n	x	x
Fc1ccc(Nc2nc(N3CCOCC3)nc(N3CCOCC3)n2)cc1	n	n	n	n	n	n	x	x
COc1ccccc1-c1sc2cc3c(cc2c1-c1ccc(OCCN2CCCCC2)cc1)OCO3	n	n	98	x	n	n	42	39
O=C(O)c1cccc(NC2=C(Cl)C(=O)c3ccccc3C2=O)c1	x	x	x	x	x	n	x	x
CCOc1ccc2nc(N3CCCC(C(=O)NCCCN4C(C)CCCC4C)C3)sc2c1 (stereo not given)	n	n	n	n	n	n	x	x
CCN1CCN(c2ccc(S(=O)(=O)N3CCCCC3)cc2NC(=O)/C=C/c2ccc(OC(F)F)cc2)CC1	n	n	82	n	x	n	52	69
O=C1OC(c2ccc(F)cc2)=C/C1=C\c1ccc([N+](=O)[O-])o1	n	n	74	n	n	x	n	x
COc1cccc(NC(=S)N(CCCN2CCCC2)Cc2ccco2)c1	n	n	n	n	n	n	x	x
COc1cc2c3nnc(-c4ccc(F)cc4)c-3cn(Cc3ccc(F)cc3)c2cc1OC	n	n	100.3	n	n	n	n	x
OC(CNCCc1ccc(C(F)(F)F)cc1)COC(c1ccccc1)c1ccccc1 (stereo not given)	n	n	87	107	n	n	42	56
COc1ccccc1N(Cc1ccccc1)S(=O)(=O)c1cccc(C(=O)Nc2ccc(C)cn2)c1	n	n	55	n	n	n	n	x
Cc1ccc2c(c1)C(=O)C(=O)N2CCCOc1ccccc1C	n	n	n	n	n	n	x	x
COc1cc(OC)cc(C(=O)N2CCN(S(=O)(=O)c3ccc(Cl)s3)CC2)c1	n	n	n	x	n	n	x	x
Cc1cccc(NC(=O)C(C)Sc2nc3ccccc3c(=O)n2CCCN2CCOCC2)c1 (stereo not given)	n	n	89	x	n	n	71	51
COc1ccc(S(=O)(=O)N2CCOc3ccccc32)cc1	n	n	60.5	n	n	n	63.0	54.2
SMILES	Jurkat NFkB inh	697 NFkB inh	Mdm2 MdmX PPI	CSC inhib	Beta cell apopt	Gli-Sufu antag	Mdm2 MdmX conf	Full FLuc ctr
CC1=CC(C)(C)N(S(=O)(=O)c2ccc(C)cc2)c2ccccc21	n	n	64	x	x	n	64	88
Cc1c(CCOC(=O)CC23CC4CC(CC(C4)C2)C3)sc[n+]1CC(=O)c1ccccc1	n	n	53.9	100.0	n	n	n	x
Nc1ccc2c(c1)-c1ccc(F)cc1C2=O	x	x	x	x	x	n	x	x
O=C1c2ccccc2NC(c2ccc(-c3ccc(Br)cc3)o2)N1O (stereo not given)	n	n	72.6	103.3	n	n	56.0	n
COc1cc(-c2nc(-c3ccccc3)c(-c3cc([N+](=O)[O-])ccc3C)[nH]2)cc(OC)c1OC	n	n	69	n	n	n	n	x
CCOc1ccc(-c2nnc(NC(=O)c3ccc(OCC(C)C)c(OC)c3)o2)cc1	n	n	57	103	n	n	57	n
O=C(NNC(=O)c1ccccc1O)c1ccc(NS(=O)(=O)c2ccc(F)c(F)c2)cc1	n	n	n	n	x	n	x	x
CCCC1OC(c2ccco2)OCC1CC (stereo not given)	x	x	x	x	x	n	x	x
CCN1C(=O)[C@H]2[C@@H](c3ccc(-c4cccc(Cl)c4)cc3)N[C@@](CC(C)C)(C(=O)OC)[C@H]2C1=O	n	n	52	x	n	n	n	x
c1cnc2nc3c4ccccc4c4ccccc4c3nc2c1	x	x	x	x	x	n	x	x
CN1CCc2c(sc(NC(=O)c3ccc(S(=O)(=O)N4CCc5ccccc54)cc3)c2C(N)=O)C1	n	n	96.3	82.4	n	x	82.8	n
O=[N+]([O-])c1ccc(/C=N/NC(=S)Nc2ccc(Cl)cc2Cl)s1	n	n	63	124	n	n	70	52
Cc1ccc2c(c1)N(CC(=O)NCCCN1CCCCC1)C(=O)CO2	n	n	n	n	n	n	x	x
COc1ccc(NC(=O)c2sc3ncnc(N4CCN(c5ccccn5)CC4)c3c2C)cc1Cl	n	n	57.3	n	x	n	n	x
COc1ccc(CCC(=O)N/N=C/c2ccc3c(c2)OCO3)cc1	n	n	n	n	n	n	x	x
CCC(=O)NC(/C=C/c1ccccc1)c1cc([N+](=O)[O-])c2cccnc2c1O (stereo not given)	n	n	63.5	151.1	77.3	x	n	x
COc1ccccc1NC(=S)N=Nc1c(O)[nH]c2ccc(Br)cc12	n	n	70	u	u	n	75	57
CC(=O)NC(c1cccs1)c1cc(F)c2cccnc2c1O (stereo not given)	n	n	62.7	n	91.3	n	66.8	n
COc1ccc(/C(C)=N/OCC(=O)N=Nc2c(O)[nH]c3ccc(Br)cc23)cc1	n	n	53	n	n	n	n	x
Cc1ccc(CNC2CCCCC2)s1	n	n	n	n	n	n	x	x
COc1ccccc1NC(=O)NCCN1CCN(c2cccc(Cl)c2)CC1	n	n	n	n	n	n	x	x
